Laboratory results taken from ChEMBL document CHEMBL4513216, “Probing the Open Global Health Chemical Diversity Library for Multistage-Active Starting Points for Next-Generation Antimalarials” (ACS Infect Dis, 2020).
About 2,700 (4%) of roughly 68,000 compounds showed an effect of 50% or more. For the sample, strong results were picked, then their nearest neighbours and some compounds at random.

tested on: Plasmodium berghei; assay: Screen against P. berghei liver stage (PbLuc), transformed with Luciferase, at 2uM; type: functional, HepG2; details: tested at 2 uM

Structure (SMILES) | INHIBITION [%]
Fc1ccc(CN2CCC3(CC2)CCN(c2ncccn2)CC3)cc1 | 26.94
CCc1ccc(CN2CCCC(CO)(CCOC)C2)cc1 (stereo not drawn) | 22.74
CC(C)(CO)CCCNC(=O)NC1(c2ccccc2F)CC1 | -3.66
O=C(CCOc1ccccc1)N1CCCC(n2cncn2)C1 (stereo not drawn) | 33.5
CCN1CCC2(CC1)CC(NCc1cccs1)c1ccccc1O2 (stereo not drawn) | -5.2
CCn1nc(C)c(C(C)NC(=O)c2cccc(NCC(=O)O)c2)c1C (stereo not drawn) | -6.64
Cn1cnc2cc(C(=O)N3CCN(CCO)[C@@H]4CS(=O)(=O)C[C@@H]43)ccc21 | 55.36
COc1ccccc1C(=O)NC(CC(=O)O)c1cccs1 (stereo not drawn) | 24.31
COc1ccccc1OCCC(=O)NCc1ncc(C)c(OC)c1C | 40.51
COc1cccc(C(O)CNC(=O)CC2CCCCC2)c1 (stereo not drawn) | 51.96
Cc1cnn(CCC(=O)N2CCN(C(=O)C(C)C)[C@@H]3CS(=O)(=O)C[C@@H]32)c1 | 34.52
Brc1ccc(NCCCOC2CCOCC2)nc1 | -11.28
O=C(CCN1CCCCO1)NCc1cn2c(n1)SCC2 | 21.36
COc1cccc(-c2n[nH]cc2C(=O)NC(C)c2n[nH]c(C)n2)c1 (stereo not drawn) | 64.2
O=C(NCCOc1ccccc1)NCC(O)c1cccs1 (stereo not drawn) | -85.29
COc1cc(NC(=O)c2nc3ccccc3n(C)c2=O)cc(OC)c1 | -1.01
Cc1ccc(N2CCCC(NCCCS(C)(=O)=O)C2)nn1 (stereo not drawn) | -15.77
COc1c[nH]c(C(=O)Nc2nc(C(C)(C)C)cs2)cc1=O | 34.71
COc1ccc(C2(C(=O)N3CC(c4cccnc4)C3)CC2(C)C)cc1 (stereo not drawn) | 60.13
Cn1ccnc1CN1CCc2ncnc(N3CCCC(C#N)C3)c2CC1 (stereo not drawn) | 23.64
CCOc1cccc(NC(=O)c2cnc(C)cn2)n1 | 29.97
CC(Cn1ccnc1)NCc1csc2c1CCCC2 (stereo not drawn) | 66.4
O=c1oc(-c2cccs2)nn1CC(O)c1ccc(F)cc1 (stereo not drawn) | 29.61
CCC(=O)Nc1ccc(F)c(S(=O)(=O)NC(C)(C)C)c1 | 57.75
COc1ccc(-n2nc(C3CC3)nc2CCn2cnnn2)cc1 | -4.15
Cc1nc(C)c(S(=O)(=O)NC(=O)c2sccc2C)s1 | 24.23

Structure (SMILES) | INHIBITION [%]
O=C(NC1CC1)[C@H]1CC[C@@H]2[C@@H](CCN2c2ncc(F)cn2)O1 | 1.07
CC(=O)N(C)C1CCN(c2ncc3c(n2)CCN3c2ccccc2)C1 (stereo not drawn) | -13.72
O=C1[C@@H]2CN(C3CCOCC3)C[C@H]2CCN1CC1CC1 | 27.65
CN(Cc1ccco1)[C@@H]1CN(Cc2ccc(F)cc2)C[C@@H]2CCCO[C@@H]21 | 29.73
CN(C)Cc1nnc2n1CCCN(C(=O)c1c[nH]cn1)C2 | -51.91
Cc1ccc(C2(O)CCN(C(=O)CCn3ccc(=O)[nH]c3=O)CC2)nc1 | -3.56
Cc1cc(C(=O)NCC(C)C)c2c(C3CCCN3)noc2n1 (stereo not drawn) | -14.61
O=C(c1ccnnc1)N1C[C@@H]2COC[C@]2(COCC2CC2)C1 | -57.61
CC(NC(=O)c1ccoc1)C(=O)N(C)Cc1cccc(C(F)(F)F)c1 (stereo not drawn) | 2.51
CNC(=O)C1CCN(c2ncnc3c2CCN(C(=O)C2CC2)C3)C1 (stereo not drawn) | 16.53
CCc1ccc(CN2CCC3(CCCN(C(=O)N(C)C)C3)C2)o1 (stereo not drawn) | 1.08
COc1c(CNC(C)c2sc(C)nc2C)c(C(C)C)nn1C (stereo not drawn) | 59.99
CCOc1cncc(N2CCN(c3ccccc3O)CC2)n1 | 22.75
O=C(c1ccc[nH]1)N1CCc2c(COCc3ccncc3)cncc2C1 | -18.76
CC(NC(=O)c1ccsc1)c1ccc2c(c1)NC(=O)CO2 (stereo not drawn) | -34.61
COc1ccc(OC)c(-n2nnnc2SCC2CCCCO2)c1 (stereo not drawn) | -10.78
COC(=O)c1cccc2nc([C@H]3CCN(Cc4ccccc4C)C3)oc12 | 33.14
O=C1CC[C@H]2CN(Cc3ncc[nH]3)CC[C@H]2N1CC1CCNCC1 | 17.37
COCc1cccc(CNC(=O)c2c(C)noc2C(C)C)c1 | 49.9
Cc1ncc2c(n1)CN(CC(=O)Nc1ccncc1)CC2 | -63.75
CN(C)S(=O)(=O)N1C[C@H]2CC[C@@H](C1)N(Cc1ccc3c(c1)OCCO3)C2 | 8.48
CCc1n[nH]c(NC(=O)c2ccc(Cl)cn2)c1Br | -3.87
O=c1cc(-c2cccnc2)nc(-c2ccc(CN3CC[C@H](O)C3)cc2)[nH]1 | 39.51
Cc1ccc(NC(=O)c2ccc(=O)n(CC(=O)Nc3nccs3)n2)cc1 | -20.78
COCCn1c2c(ccc1=O)CC(NC(=O)c1cscn1)CC2 (stereo not drawn) | -25.4
Cc1cc(CN2CCN(CC(O)c3ccc4c(c3)OCO4)CC2)no1 (stereo not drawn) | -19.1

Structure (SMILES) | INHIBITION [%]
COc1cccc(-c2noc(C3CCN(Cc4ccccc4F)C3)n2)c1 (stereo not drawn) | 35.56
Cc1ccc(C(=O)N2CCN(Cc3ccc(C#N)cc3)CC2)n1C | 28.18
CC(C)c1nnc2n1CCN(Cc1ccc3c(c1)OCO3)CC2 | -21.23
COC(=O)[C@@H]1C[C@H](NC(=O)c2cc(=O)[nH]c3ccc(C)cc23)CN1C | 76.07
CC(C)COCCCNC(=O)c1cccnc1N1CCOCC1 | -32.12
O=C(C1CCCCC1)N1CCC2(COc3ncccc3S(=O)(=O)N2)C1 (stereo not drawn) | -15.49
COCCC(=O)N1CC[C@@H]2O[C@@H](C)C[C@H]2C1 | 22.01
Cn1cc(N2CCC(NC(=O)c3ccccc3F)C2=O)cn1 (stereo not drawn) | 63.1
COCCC(=O)NC(C)(C(N)=O)c1cccc(Cl)c1 (stereo not drawn) | 7.37
CN(Cc1ccco1)C[C@H]1OC[C@@H]2CCN(Cc3ccccn3)C[C@@H]21 | -1.63
CC(C)c1cc(C(=O)N2CCc3nc(C4CCCN4)ncc3C2)cs1 (stereo not drawn) | 67.83
CN(C)[C@@H]1C[C@@H](CO)N(C(=O)Nc2cccc(F)c2F)C1 | -57.1
CCn1cc(NC(=O)C2CCN(Cc3nc(C)c(C)s3)CC2)cn1 | -3.36
CCN(Cc1cccc(-c2ccncc2)c1)S(C)(=O)=O | 63.1
Cn1cc(N2C[C@@H]3CN(CC4CCOCC4)C[C@@H]3C2=O)cn1 | -1.69
O=C(c1ccc2c(c1)COC2)N1CCC(Nc2cccnn2)CC1 | 31.19
Cn1ncc2c(NC3CCC3)nc(-c3ccncc3)nc21 | -24.62
CN1C(=O)CCC12CCN(S(=O)(=O)c1ccccc1)CC2 | 46.32
Cc1ccccc1OCC(=O)N1CCN(C2CCOC2=O)CC1 (stereo not drawn) | -42.29
Cc1cc(C)nc(C2(C)CCCN2CCO)n1 (stereo not drawn) | -8.85
O=C(N[C@@H]1CN(Cc2ccccc2)C[C@@H]2CCCO[C@@H]21)C1CC1 | 50.9
COc1cc(CN2CCCCCC2c2cccs2)cc(OC)c1O (stereo not drawn) | 50.46
O=C(CN1CCCC(c2noc(C3CC3)n2)C1)N1CCCC1 (stereo not drawn) | 19.45
O=C(O)c1nnn(Cc2cccc(C(F)(F)F)c2)c1-c1ccccn1 | 55.25
COCCC1(C(=O)O)CCCN(Cc2cc3c(cc2C)OCO3)C1 (stereo not drawn) | -48.91
CC(C)C(NC(=O)NCc1cccnc1N(C)C)c1cccs1 (stereo not drawn) | -16.65

Structure (SMILES) | INHIBITION [%]
Cc1ccc(S(=O)(=O)N(C)CC(C)O)c(F)c1 (stereo not drawn) | 56.69
Cc1cc(CS(=O)(=O)NC2CCCc3ccccc32)on1 (stereo not drawn) | 57.34
CN(C)CCN1CCC2(CCN(C(=O)c3cccnc3)CC2)C1=O | 6.66
COc1cccc(CN(C)S(=O)(=O)N2CCOCC2)c1 | 11.97
Nc1nnc(SCc2cc(=O)n3c4c(sc3n2)CCCC4)[nH]1 | -0.04
O=C(C1CCCC1)N1C[C@@H]2CCNC[C@@H]21 | 34.79
CN(C(=O)Cn1nc(-c2ccc(F)cc2)ccc1=O)C1CCS(=O)(=O)C1 (stereo not drawn) | 11.87
CCOc1ccccc1CNC(=O)N(CC)C(C)c1cccnc1 (stereo not drawn) | 21.97
CCCn1nc(C)c2c1NC(=O)CC2c1ccc(CN2CCCC2)s1 (stereo not drawn) | 5.02
Cc1noc(-c2ccc(N3CCCC(C(=O)O)C3)nc2)n1 (stereo not drawn) | 25.69
Cc1ccccc1-c1cc(C(=O)NCCN2CCCS2(=O)=O)[nH]n1 | 36.65
CCn1cnnc1CNC(=O)N1CCC(C(=O)NC)CC1 | -29.11
Cc1cc(NCCCNS(C)(=O)=O)nc2ccccc12 | 20.88
CN(C)C(=O)c1c[nH]nc1C1CCN(S(=O)(=O)c2cccc(Cl)c2)CC1 | 13.02
COc1ccccc1Oc1ncccc1CNC(=O)C1(C)CCCNC1 (stereo not drawn) | 43.27
Cc1cc(C(=O)N2CCC3(CC2)CC(c2cccnc2)C(=O)N3)no1 (stereo not drawn) | 12.68
CS(=O)(=O)N1CCCC1c1ccnc2nccn12 (stereo not drawn) | 12.35
COc1ncc(CN(C)C(C)c2cccnc2)cn1 (stereo not drawn) | 40.8
CCn1cnnc1CNC(=O)N1CCN(c2ccccc2O)CC1 | -3.06
COC(=O)NCC1CCC2(CCNCC2)O1 (stereo not drawn) | 61.7
CCc1ccc(O)c(C(=O)N2CCN(CC(=O)N(CC)CC)CC2)c1 | -19.78
NCC1CCCCN1Cc1cc(O)c2cccc(F)c2n1 (stereo not drawn) | -20.95
CNc1oc(COc2ccc3c(c2)OCO3)nc1C#N | -6.53
O=C(c1ccncc1)N1C[C@H]2CC[C@@H](C1)N(C(=O)C1CCCC1)C2 | 63.1
Cc1nc(C(=O)N2CCCC(c3nc(C(C)C)cs3)C2)c[nH]1 (stereo not drawn) | 77.56
